Measurements taken from PubChem BioAssay AID618 (Sanford-Burnham Center for Chemical Genomics, 2007).
About 540 (0.62%) of roughly 87,000 compounds were called active. No rule for the calls is given here. The entries come from a sample that favours actives as a whole. Results with a measured potency or affinity are listed apart.

Experiment: inhibitors of MT1-MMP promoter transcription, cell-based, luciferase reporter, luminescence (AID 618);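 also: actives suppress MT1-MMP promoter-driven transcription so potencies describe inhibitors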
Conditions: MT1-MMP promoter luciferase reporter cells

Structure (SMILES)	outcome
C=CCOc1cccc(C2C(C(=O)c3ccco3)=C(O)C(=O)N2CCN2CCOCC2)c1 (stereo not drawn)	inactive
Cc1ccc(C(=O)/C=C/Nc2ccccn2)cc1	active
CN(C)CCCNC(=O)c1ccc(-c2ccccc2)cc1	inactive
Cc1nnc(SCC(=O)Nc2sc3c(c2C#N)CCCC3)[nH]c1=O	inactive
Cc1cccnc1NC(=O)C1CCN(S(=O)(=O)c2cccs2)CC1	inactive
Cc1nc2c(ccc3nc(NC(=O)c4ccc(S(=O)(=O)N(C)C)cc4)sc32)s1	inactive
Cc1ccc(C)c2[nH]c(=O)c(CCNC(=O)C(C)(C)C)cc12	inactive
O=S(=O)(c1cccc(-c2nc3n(n2)Cc2ccccc2-3)c1)N1CCCC1	inactive
c1coc(CN2CN=C(Nc3nc4ccccc4s3)NC2)c1	inactive
C/C(=C\C(=O)c1cccnc1)Nc1ccc(C(=O)O)cc1	inactive
Fc1ccc(Nc2nc(N3CCOCC3)c3ccccc3n2)cc1	inactive
O=C(CCl)N(c1ccc(Cl)cc1)c1c[nH]c2ccccc12	active
CCOC(=O)CNC(=O)c1cn(CC(C)C)c(=O)c2cc(OC)c(OC)cc12	inactive
Clc1ccc(-c2nc3n(n2)Cc2ccccc2-3)cc1	inactive
COc1ccc(NC(=O)C(CC(C)C)NC(=O)c2ccccc2C)cn1 (stereo not drawn)	inactive
COc1ccc(CCn2c(N3CCN(C)CC3)nc3c2c(=O)[nH]c(=O)n3C)cc1	inactive
O=C(NCCCn1ccnc1)c1cc2c(s1)CCCCC2	inactive
O=S(=O)(c1ccc2c(c1)OCCO2)N1CCN(c2nc3ccccc3s2)CC1	inactive
O=C(c1nc2nc(-c3ccccc3)cc(C(F)(F)F)n2n1)N1CCOCC1	inactive
O=C(NCCCn1ccnc1)c1noc2c1CCc1ccccc1-2	inactive
c1ccc(-c2nnc(-c3ccccn3)nn2)nc1	inactive
COc1ccc(-c2c(C)n([O-])c3c([n+]2=O)CCCC3)cc1	inactive
CCCC1=Nc2cc(C(=O)NCCCOC(C)C)ccc2Sc2ccccc21	inactive
COc1cc(/C=N/NC(=O)CCc2c(C)n[nH]c2C)ccc1O	inactive
CCCOCCOC(=O)c1[nH]c2c(c1C)C(=O)CC(c1cc(OC)ccc1OC)C2 (stereo not drawn)	inactive

Structure (SMILES)	outcome
Cc1ccsc1C(=O)OCC(=O)c1cc(C)n(CC2CCCO2)c1C (stereo not drawn)	active
O=C(O)c1cccc(-c2nnn(Cc3ccccc3Cl)n2)c1	inactive
O=S(=O)(Nc1nnc(-c2ccccc2)s1)c1ccc(Cl)cc1	inactive
O=C(Nc1ccc(F)cc1)c1ccccc1	inactive
COc1ccc(OCc2cccc(C(=O)O)c2)cc1	active
Cc1ccc2c(c1)c(=O)c1c3n2CCN(C(=O)CCl)C3CC1 (stereo not drawn)	active
COc1ccc(C2=Nn3c(nnc3-c3ccccc3OC)SC2)cc1OC	active
COc1oc(-c2ccc(Cl)cc2)nc1C(F)(F)F	inactive
O=C(CSc1nnc(CNC(=O)c2cccs2)o1)NCCc1ccccc1	inactive
CN1CCN(Cc2cc(COCc3ccccc3)c3cccnc3c2O)CC1	inactive
Cc1cc(C(=O)CSc2nnnn2-c2ccccc2)c(C)n1CC1CCCO1 (stereo not drawn)	inactive
CCN1CCN(C(=O)c2ccc(Cl)c(S(=O)(=O)N3CCOCC3)c2)CC1	inactive
COC(=O)c1ccc(OC(=O)c2ccco2)cc1	inactive
Cc1nnc(SCCn2c(N3CCN(C)CC3)nc3c2c(=O)[nH]c(=O)n3C)s1	inactive
CC(/C=C/c1ccc(O)cc1)=N/O	inactive
Cc1ccc(N/C=C/C(=O)c2ccc(C)cc2)cc1	inactive
CCOCCCNC(=O)c1ccc2c(c1)OCO2	inactive
CC(=O)N(/N=C1\Sc2ccccc2C1=O)c1ccccc1C	inactive
CC(C)(C)C(=O)Nc1ccc(-c2cn3ccsc3n2)cc1	active
COc1cc(C)c(Cl)cc1S(=O)(=O)n1cnc(C)c1	inactive
CCOC(=O)c1[nH]c(C)c(C(=O)Nc2ccc(C)c(Cl)c2)c1C	inactive
CC(C)(C)NC(=O)Nc1ccc2nccnc2c1	inactive
O=C(CSc1nnc(-c2ccncc2)n1Cc1ccco1)N1c2ccccc2Sc2ccc(Cl)cc21	inactive
CC(=O)CSc1nnc(-c2ccc3c(c2)OCO3)o1	inactive
CCOC(=O)C(NC(=O)CC(C)C)(Nc1cc(C)on1)C(F)(F)F (stereo not drawn)	inactive

Structure (SMILES)	outcome
COc1ccc(CCNC(=O)Cn2cnc3c(nnn3Cc3ccccc3F)c2=O)cc1OC	inactive
O=C(Nc1ccc(N2CCCC2=O)cc1)c1cccc(F)c1	inactive
Cc1cc(SCc2cc(=O)[nH]c3ccccc23)nc2ccccc12	inactive
COc1cccc(C(=O)/C=C/Nc2cc(C)ccc2O)c1	inactive
Clc1ccc(-c2nnc3n2CCCCC3)cc1	inactive
COCCCN1C(=O)C(=O)/C(=C(/O)c2ccc(OC(C)C)cc2)C1c1ccncc1 (stereo not drawn)	inactive
Cc1cc(C)c(S(=O)(=O)N2CCCCC2)c(C)c1-n1ncnn1	inactive
Nc1ccc(-c2nc3ccc(-c4nc5ccccc5o4)cc3[nH]2)cc1	inactive
O=C(O)CCC(=O)c1c[nH]c2ccccc12	inactive
COc1cccc(NC(=O)CSc2nnc(-c3ccoc3C)n2CC2CCCO2)c1 (stereo not drawn)	inactive
c1ccc(-c2nc3ccccc3o2)nc1	inactive
O=C(O)c1ccccc1COc1ccccc1Cl	inactive
CC1=CC(C)(C)N2C(=O)C3(C(C#N)=C(N)Oc4cc(O)ccc43)c3c(C)c(C)cc1c32 (stereo not drawn)	inactive
COc1ccc(OCCSc2ncn[nH]2)cc1	inactive
CCOC(=O)c1[nH]c(C)c(C(=O)Nc2ccc(C)cc2C)c1C	inactive
Cc1nc2ccccc2c(=O)n1/N=C/c1ccc(N(C)C)cc1	inactive
Cc1nc2cc(-c3cccc(F)c3)nn2c(C)c1CCC(=O)N1CCN(c2ccccn2)CC1	inactive
Cc1nnc(NC(=O)c2sc3ccccc3c2Cl)s1	active
CC(=O)c1ccc(-c2nc3ccccc3n2C)o1	inactive
Cc1ccc2oc(Nc3nc(C)cc(C)n3)nc2c1	inactive
CNc1cc([N+](=O)[O-])ccc1N/C=C/C(=O)c1cccs1	inactive
c1ccc(N2CCN(c3nc4cc5c(cc4s3)OCO5)CC2)cc1	inactive
CSc1ccccc1NC(=O)c1ccccc1N(C)S(C)(=O)=O	inactive
O=C(Nc1ccc(NC(=O)c2ccco2)nc1)c1cccnc1	inactive
CCOc1ccc(-c2nc(-c3ccccc3)no2)cc1OCC	inactive

Structure (SMILES)	outcome
C=CCc1cccc(/C=N/n2c(C)nnc2C)c1O	inactive
Cn1c(=O)c2c(nc(CN3CCN(c4ccccc4)CC3)n2CCCc2ccccc2)n(C)c1=O	inactive
CCOC(=O)C1CCN(Cc2ccc(F)cc2F)CC1	inactive
NC(=O)c1cc(Cl)cn(-c2ccccc2)c1=O	inactive
O=C(c1ccco1)N1CCN=C1SCc1ccc(F)cc1	inactive
Cc1ccc(NC(=O)CS(=O)CC(=O)N(c2ccc(C)cc2)C(C)C(=O)NC2CCCCC2)cc1 (stereo not drawn)	inactive
Cn1c(=O)c2c(nc(NCc3cccnc3)n2Cc2cccc(C(F)(F)F)c2)n(C)c1=O	inactive
CC(C)(C)C(=O)/C(=C\c1ccc([N+](=O)[O-])cc1)n1cncn1	active
CC(=O)c1ccc(NC(=O)C(C)Sc2nnnn2C)cc1 (stereo not drawn)	inactive
O=C(N1CCN(c2ccccn2)CC1)N1c2ccccc2Sc2ccccc21	active
Nc1ccc2nc(-c3ccccn3)[nH]c2c1	inactive
CCOC(=O)CSc1nnc(CNC(=O)c2ccc(OC)cc2OC)n1-c1ccc(OC)cc1	inactive
Cc1ccc(C(=O)N2CCN(c3cccc(Cl)c3)CC2)cc1C	inactive
CCCCNC(=O)n1c(SC)nc2ccccc21	inactive
COC(=O)CSc1nc(-c2ccc(F)cc2)cc(C(F)(F)F)n1	inactive
COc1ccc(C(=O)C(CN2CCOCC2)c2ccccc2)cc1F (stereo not drawn)	inactive
O=C(CCCC(=O)N(CC(=O)NC1CCCC1)Cc1ccccc1)Nc1ccccn1	inactive
Cc1cc2c(c(=O)n1C1CC1)C(c1cccc(Cl)c1)C(C#N)=C(N)O2 (stereo not drawn)	inactive
Cc1ncc(S(=O)(=O)c2ccccc2)c(-c2ccc(Cl)cc2Cl)n1	inactive
Cc1nn2cc(-c3ccc(Cl)cc3)nc2s1	active
O=c1/c(=C\c2cccn2-c2ccccc2)sc2nc3ccccc3n12	inactive
COc1ccc(-c2nc(C#N)c(N3CCOCC3)o2)cc1OC	inactive
COc1cccc(C(=O)Cn2c(NCCO)nc3ccccc32)c1	inactive
Cc1ccc(-c2nc3cc(NC(=O)C(C)C)ccc3o2)cc1C	inactive
CCC(=O)c1ccc(OCCSc2ncccn2)cc1	inactive

Structure (SMILES)	outcome
Cc1cccc(N2CCN(C(=O)c3cc4c(=O)n(C)c5ccccc5c4n3C)CC2)c1C	inactive
Cn1cc(C(=O)c2ccccc2)cc1-c1nc2ccccc2n1C	inactive
CCOc1ccccc1C(=O)N1CCN(c2cccc(Cl)c2)CC1	active
O=c1cc(O)c(-c2ccccc2Cl)c(Cl)[nH]1	inactive
COc1ccc(S(=O)(=O)N2C3CCC2CC(NC(=O)NC2CCCCC2)C3)cc1 (stereo not drawn)	inactive
Cc1ccc(-n2c(SCC(=O)NCc3ccco3)nnc2-c2cccnc2)c(C)c1	inactive
COc1ccc(OCc2ccc(C(=O)O)cc2)cc1	inactive
CCOc1ccc(C(=O)NCCCn2ccnc2)cc1	inactive
CC1CCc2nc(NC(=O)C3CC3)sc2C1 (stereo not drawn)	inactive
c1ccc(-c2noc(-c3ccco3)n2)nc1	inactive
O=C(O)CNS(=O)(=O)c1cc(Cl)c(Cl)cc1Cl	inactive
O=C(Nc1nc2ccccc2[nH]1)C1CCCO1 (stereo not drawn)	inactive
Cc1c(C(=O)OCc2ccccc2)[nH]c2c1C(=O)CC(c1ccco1)C2 (stereo not drawn)	active
Cc1c(C(=O)c2ccc(Cl)cc2Cl)cnc2cc3c(cc12)OCO3	inactive
CCn1c(C(=O)Nc2ccsc2C(=O)OC)cc2sc(Cl)cc21	inactive
O=C1CCC(C(=O)OCc2c(Cl)cccc2Cl)N1 (stereo not drawn)	inactive
O=C(CCN1CCN(c2ccccc2)CC1)Nc1ccc(Cl)cc1	inactive
CCn1c(-c2ccco2)nc2ccccc21	inactive
C/C(=C\C(=O)c1ccc(C)cc1)Nc1cccc(O)c1	inactive
O=C(Nc1ccc(CN2CCOCC2)cc1)c1cc2ccccc2o1	inactive
CCOc1ccc(OCc2cccc(C(=O)N3CCOCC3)c2)cc1	active
CCOc1cc(/C=N/n2cnnc2)c(Br)cc1O	active
Cc1cnc(NC(=O)c2cc3c(s2)CCCC3)s1	inactive
